Results on 37 targets are retold here after the supplement of paper PMC12819154, “High-throughput peptide-centric local stability assay extends protein–ligand identification to membrane proteins, tissues and bacteria” (Nature Structural & Molecular Biology, 2025).
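Further: lysate desalted by size exclusion to strip endogenous ATP, peptide intensities built from DIA-NN precursor signals, and peptides missing any value discarded before comparison.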

Compound in this assay: Nc1ncnc2c1ncn2[C@@H]1O[C@H](COP(=O)(O)OP(=O)(O)OP(=O)(O)O)[C@@H](O)[C@H]1O [adenosine 5'-triphosphate]
The experiment in a line: log2 fold change of tryptic peptide abundance, ligand vs vehicle (limited proteolysis) (log2 ratio); higher = more trypsin-susceptible (destabilized). Particulars: ligand concentration: 5 mM; sample: E. coli desalted lysate; replicate design: treated before aliquoting. The protocol: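 HT-PELSA: desalted E. coli K-12 BW25113 lysate (with 12 mM MgCl2) incubated with 5 mM ATP (pH 7) or water for 30 min at 25 C, then a 4 min trypsin pulse at 22 C. Peptides were quantified by DIA-MS (4 replicates). Value is the peptide log2 fold change (treated/control); negative = stabilized. Scale: negative = ligand-stabilized region.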
With “UniProt P0A8F8 (peptide sequence: AILYGDKITPSMAK, peptide start residue: 550)”, the log2 fold change was -0.631.
As for “UniProt P00509 (peptide sequence: VWVSNPSWPNHK, peptide start residue: 123)”, the figure is -1.24; as for “UniProt P36683 (peptide sequence: EALGLPHSDVFR, peptide start residue: 359)”, 0.334.
As for “UniProt P23883 (peptide sequence: ALSLAIENR, peptide start residue: 13)”, the figure is -2.59; as for “UniProt P75863 (peptide sequence: WVGPQMTR, peptide start residue: 122)”, -0.577.
On to “UniProt P03024 (peptide sequence: HSVSTPSLEASHHATSD, peptide start residue: 327)”, for which the log2 fold change came to 0.482.
On to “UniProt P30844 (peptide sequence: NLVENAHR, peptide start residue: 260)”, for which the log2 fold change was -1.02.
Next, “UniProt P00561 (peptide sequence: NKHIDLR, peptide start residue: 493)”: 1.32; “UniProt P37327 (peptide sequence: AMAIHEHIR, peptide start residue: 37)”: -0.62; “UniProt P42603 (peptide sequence: TPSAVDER, peptide start residue: 175)”: -0.551.
For “UniProt P09169 (peptide sequence: MPYIGLTGSYR, peptide start residue: 198)”, the log2 fold change is 1.26.
With “UniProt P36879 (peptide sequence: TYPGGVQALR, peptide start residue: 13)”, the log2 fold change is -3.15.
As for “UniProt P00893 (peptide sequence: HSQSYMQSLPDFVR, peptide start residue: 493)”, the figure is 0.316; as for “UniProt P31554 (peptide sequence: GNIMWENEFR, peptide start residue: 268)”, -0.46.
As for “UniProt P21866 (peptide sequence: RHSATTAPDPLVK, peptide start residue: 118)”, the figure is 1.65; as for “UniProt P37671 (peptide sequence: SYWESHQHEIQPLTR, peptide start residue: 174)”, -0.718.
As to “UniProt P39187 (peptide sequence: VLQHIAGR, peptide start residue: 63)”, the log2 fold change stood at 0.842.
As to “UniProt P56579 (peptide sequence: MGIQLEQK, peptide start residue: 172)”, the log2 fold change turned out to be 0.509.
Next, “UniProt P12282 (peptide sequence: QTLHSDATVGQPK, peptide start residue: 74)”: -1.54; “UniProt P75968 (peptide sequence: HLIIKPLSR, peptide start residue: 102)”: -1.04; “UniProt P77364 (peptide sequence: IDSQTAGGKAPLGVASVAK, peptide start residue: 295)”: -0.814.
As for “UniProt P39199 (peptide sequence: AWFCGHEFYVDER, peptide start residue: 97)”, the figure is 1.88.
As for “UniProt P37028 (peptide sequence: IVALKPDLVIAWR, peptide start residue: 74)”, the figure is 0.465.
For the target “UniProt P00393 (peptide sequence: ISAAAHNELTK, peptide start residue: 228)”, the log2 fold change was -0.559.
Next, “UniProt P16525 (peptide sequence: TTFEHIVTVESELPTAAR, peptide start residue: 122)”: 0.318.
For the target “UniProt P14375 (peptide sequence: LNVVAIEVPSLR, peptide start residue: 302)”, the log2 fold change was -1.45.
As for “UniProt P39177 (peptide sequence: FEEHLQHEAQER, peptide start residue: 58)”, the figure is -2.59; as for “UniProt P21599 (peptide sequence: VLEVQGMK, peptide start residue: 138)”, -1; as for “UniProt P28630 (peptide sequence: LSLLWPDGK, peptide start residue: 188)”, -0.437.
As for “UniProt P61517 (peptide sequence: DLDVTATNR, peptide start residue: 190)”, the figure is 0.547.
As to “UniProt P10346 (peptide sequence: IAEDGNPQVLIKNPPSQR, peptide start residue: 214)”, the log2 fold change came to 0.654.
Turning to “UniProt P23862 (peptide sequence: KRIQHQDFER, peptide start residue: 111)”, the log2 fold change stood at 1.03.
Next, “UniProt P37774 (peptide sequence: TMVIVTHEMSFAR, peptide start residue: 196)”: 1.7; “UniProt P77552 (peptide sequence: AENTVVTGAGWLK, peptide start residue: 41)”: 0.332; “UniProt P09029 (peptide sequence: DVFPIIADR, peptide start residue: 72)”: -2.73.
In the case of “UniProt P33650 (peptide sequence: AYAGEASQHLDAALAR, peptide start residue: 217)”, the log2 fold change came to 0.832.
For the target “UniProt P37005 (peptide sequence: IVDSQAHLEPATR, peptide start residue: 33)”, the log2 fold change is -0.548.
